Results reported in the supplement of paper PMC10849652.
Targets with a hit are over-represented here; the source holds about 7,900 in all. About 0.6% of all pairs of compound and target were hits. Unmarked numbers belong to inactive results.

Assays:
Assay in all cases: log2 fold change, soluble protein after heating vs DMSO (PISA); higher = thermal stabilisation; K562 cells, 10 uM, 30 min; active = over 0.2 and 3.5 SD of the protein, either way, in both replicates (recomputed)
[1] = compound: Cc1ccc(NC(=O)c2ccc(CN3CC[C@H](N(C)C)C3)c(C(F)(F)F)c2)cc1Nc1nccc(-c2cncnc2)n1 [bafetinib]
Method in brief: (§1)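 K562 cells at 2×10^6 cells/mL were given 10 μM compound for 30 min. Aliquots then went through 3 min of heating across 48°C-58°C, were pooled, and were extracted in PBS with 0.5% NP-40 at 4°C, and the supernatant after 21,000xg for 90 min was quantified by TMTpro 16plex LC-MS/MS with channel sums equalised. Thermal stability relative to control samples, from duplicates, is given as log2 fold change.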

[2] = compound: Cc1cccc(CC(=O)N2CCc3c2ccc(-c2cn(C)c4ncnc(N)c24)c3F)n1
Method in brief: as §1

[3] = compound: Cc1cn(-c2cc(NC(=O)c3ccc(C)c(Nc4nccc(-c5cccnc5)n4)c3)cc(C(F)(F)F)c2)cn1 [nilotinib]
Method in brief: as §1

[4] = compound: Cc1nc(Nc2n[nH]c3c2CN(C(=O)N[C@H](CN(C)C)c2ccccc2)C3(C)C)c2sccc2n1
Method in brief: as §1

[5] = compound: Cc1nc(Nc2ncc(C(=O)Nc3c(C)cccc3Cl)s2)cc(N2CCN(CCO)CC2)n1 [dasatinib]
Method in brief: as §1

[6] = compound: Cc1ncc(-c2ccnc(Nc3ccc(S(C)(=O)=O)cc3)n2)n1C(C)C
Method in brief: as §1

[7] = compound: Cn1cc(-c2ccc3c(c2)CCN3C(=O)Cc2cccc(C(F)(F)F)c2)c2c(N)ncnc21
Method in brief: as §1

[8] = compound: Cn1cc(-c2ccc3nnc(C(F)(F)c4ccc5ncccc5c4)n3n2)cn1
Method in brief: as §1

[9] = compound: Cn1cncc1[C@@](N)(c1ccc(Cl)cc1)c1ccc2c(c1)c(-c1cccc(Cl)c1)cc(=O)n2C [tipifarnib]
Method in brief: as §1

[10] = compound: FC(F)(F)c1ccc(/C=C/c2nc(COc3ccc(CCCCn4ccnn4)cc3)co2)cc1 [mubritinib]
Method in brief: as §1

[11] = compound: NC(=O)Nc1cc(-c2cccc(F)c2)sc1C(=O)N[C@H]1CCCNC1
Method in brief: as §1

[12] = compound: NC(=O)c1cnc(N[C@@H]2CCCC[C@@H]2N)nc1Nc1cccc(-n2nccn2)c1
Method in brief: as §1

[13] = compound: NC1(c2ccc(-c3nc4ccn5c(=O)[nH]nc5c4cc3-c3ccccc3)cc2)CCC1
Method in brief: as §1

[14] = compound: NCC(=O)Nc1ccc(-n2nc(C(F)(F)F)cc2-c2ccc3c(ccc4ccccc43)c2)cc1
Method in brief: as §1

[15] = compound: Nc1ccccc1NC(=O)c1ccc(CNC(=O)OCc2cccnc2)cc1 [entinostat]
Method in brief: as §1

[16] = compound: O=C(CCCCCCC(=O)Nc1ccccc1)NO [vorinostat]
Method in brief: as §1

[17] = compound: O=C(CCCCCCNC(=O)c1cnc(N(c2ccccc2)c2ccccc2Cl)nc1)NO [citarinostat]
Method in brief: as §1

[18] = compound: O=C(O)c1ccc2c(c1)nc(Nc1cccc(Cl)c1)c1ccncc12 [silmitasertib]
Method in brief: as §1

[19] = compound: O=C1NC(=O)C(c2cnc3ccccn23)=C1c1cn2c3c(cc(F)cc13)CN(C(=O)N1CCCCC1)CC2
Method in brief: as §1

[20] = compound: c1cc(OCCN2CCCCC2)cc(-c2n[nH]c3ccc(-c4nnc[nH]4)cc23)c1
Method in brief: as §1

Sequence of UniProt P55786 (P55786 whole entry, looked up): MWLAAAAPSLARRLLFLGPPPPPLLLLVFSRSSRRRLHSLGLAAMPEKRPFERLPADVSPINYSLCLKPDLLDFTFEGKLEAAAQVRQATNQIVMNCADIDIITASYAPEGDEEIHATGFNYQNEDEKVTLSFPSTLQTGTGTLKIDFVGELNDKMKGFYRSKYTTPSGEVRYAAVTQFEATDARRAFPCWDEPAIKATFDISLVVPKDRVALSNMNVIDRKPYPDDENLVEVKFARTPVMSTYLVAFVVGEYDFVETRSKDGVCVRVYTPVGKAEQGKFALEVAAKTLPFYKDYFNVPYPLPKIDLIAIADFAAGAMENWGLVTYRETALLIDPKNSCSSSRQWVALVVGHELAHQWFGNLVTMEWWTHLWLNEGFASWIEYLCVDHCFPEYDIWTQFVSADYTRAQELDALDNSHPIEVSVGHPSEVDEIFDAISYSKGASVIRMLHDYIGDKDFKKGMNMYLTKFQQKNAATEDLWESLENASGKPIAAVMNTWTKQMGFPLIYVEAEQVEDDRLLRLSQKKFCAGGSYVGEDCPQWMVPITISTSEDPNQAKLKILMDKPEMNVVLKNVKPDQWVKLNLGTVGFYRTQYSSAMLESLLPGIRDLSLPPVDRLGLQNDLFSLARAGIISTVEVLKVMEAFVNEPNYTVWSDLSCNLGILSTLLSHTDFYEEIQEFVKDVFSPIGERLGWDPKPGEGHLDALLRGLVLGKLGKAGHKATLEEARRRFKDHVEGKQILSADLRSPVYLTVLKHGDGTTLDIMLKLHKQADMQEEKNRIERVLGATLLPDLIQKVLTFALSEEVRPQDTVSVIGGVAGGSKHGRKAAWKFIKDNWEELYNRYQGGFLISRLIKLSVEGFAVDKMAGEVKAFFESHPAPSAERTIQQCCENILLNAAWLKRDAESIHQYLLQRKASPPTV
Sequence of UniProt Q13469 (Q13469 whole entry, looked up): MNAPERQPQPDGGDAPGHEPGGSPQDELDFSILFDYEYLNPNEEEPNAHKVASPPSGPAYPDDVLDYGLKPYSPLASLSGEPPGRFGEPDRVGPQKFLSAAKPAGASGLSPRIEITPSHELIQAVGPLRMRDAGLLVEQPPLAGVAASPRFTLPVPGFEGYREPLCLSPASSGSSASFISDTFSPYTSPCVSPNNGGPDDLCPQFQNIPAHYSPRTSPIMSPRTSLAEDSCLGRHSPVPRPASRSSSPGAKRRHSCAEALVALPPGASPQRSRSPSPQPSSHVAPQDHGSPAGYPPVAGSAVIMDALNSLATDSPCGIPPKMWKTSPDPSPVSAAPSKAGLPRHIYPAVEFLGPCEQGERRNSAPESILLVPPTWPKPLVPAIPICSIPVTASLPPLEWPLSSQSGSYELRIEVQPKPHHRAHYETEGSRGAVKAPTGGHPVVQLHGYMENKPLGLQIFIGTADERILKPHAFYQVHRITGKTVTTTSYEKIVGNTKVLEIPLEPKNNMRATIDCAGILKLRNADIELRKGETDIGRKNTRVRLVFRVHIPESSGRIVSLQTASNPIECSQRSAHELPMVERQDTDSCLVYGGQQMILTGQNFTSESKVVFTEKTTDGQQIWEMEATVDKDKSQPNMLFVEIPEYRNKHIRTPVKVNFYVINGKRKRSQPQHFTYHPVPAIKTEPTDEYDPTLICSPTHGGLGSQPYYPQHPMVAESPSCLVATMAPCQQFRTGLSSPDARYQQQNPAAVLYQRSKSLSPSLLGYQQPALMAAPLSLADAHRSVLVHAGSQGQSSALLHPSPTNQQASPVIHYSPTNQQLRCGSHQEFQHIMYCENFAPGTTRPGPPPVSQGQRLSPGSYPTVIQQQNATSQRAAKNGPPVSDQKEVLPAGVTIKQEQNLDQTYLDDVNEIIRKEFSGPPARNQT
Sequence of UniProt P46934 (P46934 whole entry, looked up): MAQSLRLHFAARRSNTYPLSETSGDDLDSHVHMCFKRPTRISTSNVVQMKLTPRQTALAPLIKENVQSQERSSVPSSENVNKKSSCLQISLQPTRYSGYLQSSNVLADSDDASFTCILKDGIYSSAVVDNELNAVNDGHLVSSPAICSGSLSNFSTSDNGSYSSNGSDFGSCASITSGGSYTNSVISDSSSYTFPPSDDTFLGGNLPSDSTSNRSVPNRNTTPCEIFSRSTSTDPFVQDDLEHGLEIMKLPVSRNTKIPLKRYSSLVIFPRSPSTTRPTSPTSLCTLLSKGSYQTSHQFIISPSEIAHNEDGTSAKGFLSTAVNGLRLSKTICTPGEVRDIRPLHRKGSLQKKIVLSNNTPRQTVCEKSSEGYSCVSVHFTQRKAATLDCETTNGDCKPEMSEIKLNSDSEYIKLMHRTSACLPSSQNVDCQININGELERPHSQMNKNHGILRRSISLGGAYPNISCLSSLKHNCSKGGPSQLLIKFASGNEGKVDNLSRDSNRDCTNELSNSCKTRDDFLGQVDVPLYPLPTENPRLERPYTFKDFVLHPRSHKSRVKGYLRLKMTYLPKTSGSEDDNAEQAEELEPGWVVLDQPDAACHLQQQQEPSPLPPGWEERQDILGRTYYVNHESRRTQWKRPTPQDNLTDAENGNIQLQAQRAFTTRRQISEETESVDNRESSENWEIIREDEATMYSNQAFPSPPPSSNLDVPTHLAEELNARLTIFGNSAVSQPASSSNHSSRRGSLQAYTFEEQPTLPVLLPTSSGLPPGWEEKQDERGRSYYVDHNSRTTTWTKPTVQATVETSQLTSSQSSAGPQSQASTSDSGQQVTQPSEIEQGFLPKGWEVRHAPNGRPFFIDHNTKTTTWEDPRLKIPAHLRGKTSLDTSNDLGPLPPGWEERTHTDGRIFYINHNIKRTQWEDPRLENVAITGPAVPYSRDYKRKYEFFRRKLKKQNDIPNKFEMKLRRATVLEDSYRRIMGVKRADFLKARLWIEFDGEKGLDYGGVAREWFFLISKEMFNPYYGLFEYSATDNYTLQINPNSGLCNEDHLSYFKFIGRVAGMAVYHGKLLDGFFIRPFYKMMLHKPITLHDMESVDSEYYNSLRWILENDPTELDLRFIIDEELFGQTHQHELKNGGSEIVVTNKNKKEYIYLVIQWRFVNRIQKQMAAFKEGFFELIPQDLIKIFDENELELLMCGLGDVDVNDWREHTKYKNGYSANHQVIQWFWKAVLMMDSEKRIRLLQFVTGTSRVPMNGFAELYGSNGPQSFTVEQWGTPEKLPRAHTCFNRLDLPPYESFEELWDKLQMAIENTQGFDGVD
Sequence of UniProt P20585 (P20585 whole entry, looked up): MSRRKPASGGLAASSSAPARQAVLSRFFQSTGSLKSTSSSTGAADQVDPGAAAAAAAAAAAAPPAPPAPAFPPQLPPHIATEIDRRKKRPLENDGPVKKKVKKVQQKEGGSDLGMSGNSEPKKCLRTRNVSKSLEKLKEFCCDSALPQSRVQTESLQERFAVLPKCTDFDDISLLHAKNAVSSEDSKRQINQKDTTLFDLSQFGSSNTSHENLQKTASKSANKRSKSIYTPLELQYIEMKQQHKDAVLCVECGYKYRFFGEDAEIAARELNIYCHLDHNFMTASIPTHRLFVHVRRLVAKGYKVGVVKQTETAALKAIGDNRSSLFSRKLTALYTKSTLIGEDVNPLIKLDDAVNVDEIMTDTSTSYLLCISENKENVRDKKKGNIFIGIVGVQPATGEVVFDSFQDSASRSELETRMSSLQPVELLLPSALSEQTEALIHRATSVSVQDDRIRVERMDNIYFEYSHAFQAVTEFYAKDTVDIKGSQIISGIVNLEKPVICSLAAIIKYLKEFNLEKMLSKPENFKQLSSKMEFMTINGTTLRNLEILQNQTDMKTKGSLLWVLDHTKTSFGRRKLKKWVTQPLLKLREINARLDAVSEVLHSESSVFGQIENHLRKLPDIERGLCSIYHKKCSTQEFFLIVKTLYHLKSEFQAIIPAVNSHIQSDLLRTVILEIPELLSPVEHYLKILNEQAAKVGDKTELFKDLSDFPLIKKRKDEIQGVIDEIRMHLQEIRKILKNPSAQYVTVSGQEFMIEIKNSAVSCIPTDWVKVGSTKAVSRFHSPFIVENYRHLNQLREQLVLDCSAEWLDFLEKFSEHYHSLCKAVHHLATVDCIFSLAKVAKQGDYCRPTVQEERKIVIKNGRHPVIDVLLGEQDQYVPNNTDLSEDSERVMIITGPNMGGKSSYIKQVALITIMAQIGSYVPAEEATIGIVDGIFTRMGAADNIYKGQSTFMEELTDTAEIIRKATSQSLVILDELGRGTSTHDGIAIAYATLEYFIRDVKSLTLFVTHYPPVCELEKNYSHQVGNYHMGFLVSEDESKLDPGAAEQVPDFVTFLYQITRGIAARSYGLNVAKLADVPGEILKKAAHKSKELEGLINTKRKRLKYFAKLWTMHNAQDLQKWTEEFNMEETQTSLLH
Sequence of UniProt P51948 (P51948 whole entry, looked up): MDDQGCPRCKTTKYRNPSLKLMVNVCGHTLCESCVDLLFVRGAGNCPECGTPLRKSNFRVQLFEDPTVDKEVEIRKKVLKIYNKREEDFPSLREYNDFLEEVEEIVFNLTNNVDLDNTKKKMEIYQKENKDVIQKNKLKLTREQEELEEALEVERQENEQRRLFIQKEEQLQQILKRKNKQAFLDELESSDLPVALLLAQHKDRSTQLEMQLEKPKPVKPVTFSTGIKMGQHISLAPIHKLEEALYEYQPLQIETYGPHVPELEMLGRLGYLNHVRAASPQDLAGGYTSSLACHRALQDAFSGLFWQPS
Sequence of UniProt Q00013 (Q00013 whole entry, looked up): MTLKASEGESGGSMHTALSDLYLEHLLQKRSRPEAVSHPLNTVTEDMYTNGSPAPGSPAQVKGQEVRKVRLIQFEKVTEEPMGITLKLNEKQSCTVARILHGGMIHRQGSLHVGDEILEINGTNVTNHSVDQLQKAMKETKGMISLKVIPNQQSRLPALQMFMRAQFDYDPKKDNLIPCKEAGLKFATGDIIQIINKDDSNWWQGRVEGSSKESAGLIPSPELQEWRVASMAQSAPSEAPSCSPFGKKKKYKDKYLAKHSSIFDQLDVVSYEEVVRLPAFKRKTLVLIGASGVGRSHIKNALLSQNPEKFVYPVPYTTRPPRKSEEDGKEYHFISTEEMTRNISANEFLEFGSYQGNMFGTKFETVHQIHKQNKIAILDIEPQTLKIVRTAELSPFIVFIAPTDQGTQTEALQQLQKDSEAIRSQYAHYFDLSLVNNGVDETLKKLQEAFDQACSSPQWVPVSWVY

| Target | log2 fold change [1] | log2 fold change [2] | log2 fold change [3] | log2 fold change [4] | log2 fold change [5] | log2 fold change [6] | log2 fold change [7] | log2 fold change [8] | log2 fold change [9] | log2 fold change [10] | log2 fold change [11] | log2 fold change [12] | log2 fold change [13] | log2 fold change [14] | log2 fold change [15] | log2 fold change [16] | log2 fold change [17] | log2 fold change [18] | log2 fold change [19] | log2 fold change [20] |
| --- | --- | --- | --- | --- | --- | --- | --- | --- | --- | --- | --- | --- | --- | --- | --- | --- | --- | --- | --- | --- |
| PAK1 isoform 2 (UniProt Q13153) | -0.017 | 0.04 | 0.03 | 0.036 | -0.025 | -0.027 | 0.041 | 0.035 | -0.004 | 0.015 | -0.067 | 0.051 | 0.012 | -0.083 | 0.021 | 0.096 | -0.033 | 0.043 | -0.068 | -0.032 |
| MPP1 (UniProt Q00013) | 0.043 | 0.035 | 0.073 | -0.179 | -0.086 | -0.019 | 0.047 | -0.023 | -0.04 | 0.034 | -0.083 | -0.015 | -0.159 | -0.067 | 0.047 | 0.093 | 0.036 | 0.022 | 0.027 | -0.059 |
| NFATC2 (UniProt Q13469) | 0.006 | 0.066 | -0.135 | -0.341 | -0.213 | -0.445 (active) | -0.025 | -0.075 | -0.029 | -0.124 | -0.076 | -0.203 | -0.064 | -0.075 | 0.147 | -0.011 | 0.101 | -0.078 | -0.062 | -0.258 |
| NPC1 (UniProt O15118) | -0.211 (active) | -0.02 | 0.024 | -0.017 | -0.001 | 0.05 | 0.004 | 0.012 | 0.038 | -0.027 | 0.002 | 0.039 | -0.196 | -0.017 | -0.049 | 0.004 | 0.017 | 0.031 | 0.027 | -0.106 |
| OPA1 isoform 2 (UniProt O60313) | -0.022 | 0.069 | -0.039 | -0.025 | -0.169 | -0.004 | 0.054 | -0.031 | -0.12 | 0.062 | -0.046 | -0.054 | -0.165 | -0.072 | 0.024 | 0.033 | 0.05 | -0.027 | -0.033 | -0.048 |
| NAPG (UniProt Q99747) | 0 | 0.128 | -0.057 | -0.157 | -0.133 | -0.011 | 0.034 | 0.033 | -0.094 | 0.062 | -0.027 | -0.087 | -0.085 | -0.094 | 0.102 | 0.117 | 0.075 | 0.032 | -0.029 | -0.017 |
| NOB1 (UniProt Q9ULX3) | 0.014 | 0.093 | -0.044 | -0.005 | -0.054 | -0.045 | -0.003 | 0.059 | -0.106 | -0.043 | -0.032 | 0.002 | -0.041 | -0.021 | 0.047 | 0.093 | -0.003 | -0.096 | 0.062 | 0.038 |
| MSH3 (UniProt P20585) | -0.012 | 0.051 | -0.046 | -0.014 | -0.038 | 0.052 | -0.032 | 0.009 | -0.029 | 0.167 | -0.175 | -0.001 | -0.126 | -0.007 | -0.032 | -0.017 | 0.031 | 0.034 | -0.069 | -0.019 |
| NPEPPS (UniProt P55786) | 0.031 | 0.011 | 0.002 | 0.121 | -0.083 | -0.063 | 0.085 | 0.02 | -0.032 | 0.102 | -0.02 | -0.035 | -0.046 | -0.041 | -0.007 | 0.076 | 0.048 | -0.038 | -0.003 | -0.03 |
| MNAT1 (UniProt P51948) | -0.072 | 0.011 | -0.033 | 0.023 | -0.002 | -0.031 | 0.018 | 0 | 0.025 | 0.032 | -0.055 | -0.039 | 0.005 | -0.058 | -0.028 | -0.003 | 0.078 | -0.015 | -0.047 | -0.036 |
| NCKAP1 isoform 2 (UniProt Q9Y2A7) | -0.028 | 0.08 | -0.016 | -0.045 | -0.096 | -0.04 | 0.04 | -0.004 | -0.005 | 0.002 | 0.066 | -0.009 | -0.12 | -0.025 | 0.024 | 0.063 | 0.015 | -0.029 | -0.055 | 0.046 |
| MSTO1 (UniProt Q9BUK6) | -0.03 | 0.028 | -0.057 | 0.033 | -0.174 | -0.005 | 0.064 | 0.037 | -0.096 | 0.011 | 0.013 | 0.015 | -0.144 | -0.059 | -0.005 | 0.053 | 0.08 | -0.015 | -0.045 | 0.017 |
| NDUFB8 (UniProt O95169) | -0.029 | -0.002 | 0.015 | 0.027 | 0.056 | -0.04 | -0.08 | 0.154 | 0.071 | 0.027 | 0.028 | 0.083 | -0.008 | 0.02 | 0.113 | -0.075 | -0.016 | 0.004 | -0.172 | -0.036 |
| NEDD4 isoform 4 (UniProt P46934) | -0.067 | 0.054 | -0.047 | -0.083 | -0.068 | 0.052 | -0.016 | 0.027 | -0.024 | 0.008 | -0.043 | -0.027 | -0.187 | -0.074 | 0.029 | -0.04 | 0.084 | 0.064 | -0.008 | 0.013 |
| OAT (UniProt P04181) | -0.038 | -0.018 | 0.036 | -0.021 | -0.109 | -0.073 | 0.026 | 0.061 | -0.004 | 0.002 | -0.051 | -0.076 | -0.235 | -0.058 | 0.029 | 0.129 | 0.131 | -0.036 | -0.031 | 0.006 |
| MRPS31 (UniProt Q92665) | 0.066 | 0.042 | -0.041 | 0.093 | -0.012 | 0.065 | 0.078 | 0.027 | -0.002 | 0.138 | -0.001 | 0.03 | -0.05 | 0 | -0.011 | -0.039 | 0.008 | -0.012 | -0.036 | -0.083 |
